The subject of this assay is HepG2. In words: GSK_TCMDC: Percent inhibition of human HepG2 cell line. Test compounds present at 10uM. It is filed as functional.
As a reminder, the Inhibition is how much of the control response was suppressed. The molecule `O=C(Nc1ccc(Br)cc1)N(CCN1CCOCC1)CC(O)COCc1ccc(Cl)c(Cl)c1.O=C(O)C(F)(F)F` (stereo not given) gave an Inhibition of 16%. Next, `COc1ccc(CN2CCC(CN3CC4(OC3=O)c3ccccc3-c3ccccc34)C2)c(O)c1` (stereo not given): 22%; `Cc1cccc2nc(-c3ccc(-c4cccc(NC(=O)c5cnn6cccnc56)c4)cc3)[nH]c12`: 100%.

As to `COc1ccc(C=NNc2cc(C)nc3ccc(OC)cc23)c(OC)c1`, the Inhibition came out at 23%. Next, `CC(C)(C)c1ccc(CNC(=O)c2cc(CNC3CCC(N)CC3)ccc2O)cc1` (stereo not given): 1%; `CCC(c1ccccc1)c1nn2c(-c3cccs3)nnc2s1` (stereo not given): 10%; `CN1CCN(c2cc3c(cc2Cl)CCN3C(=O)Nc2ccc(NC(=O)c3ccc(C(F)(F)F)cc3)cc2)CC1.Cl`: 98%. Next, `CCCCOC(=O)c1ccc(Nc2cc(C)nc3ccc(OC)cc23)cc1`: 4%; `CNCCNCc1ccc(-c2ccc(-c3nc4cc(C(F)(F)F)ccc4[nH]3)cc2)cc1.O=C(O)C(F)(F)F`: 28%. As for `O=C(Nc1ccc(-c2ccccc2)s1)N[C@H]1CCN(Cc2ccc(OCCCN3CCCCC3)cc2)C1`, the figure is 5%; as for `Oc1cccc(-c2nc(-c3ccccc3)c(-c3ccc4oc5ccc(-c6[nH]c(-c7cccc(O)c7)nc6-c6ccccc6)cc5c4c3)[nH]2)c1`, 30%; as for `Cc1cc(N(C)C)nc(Nc2ccc(NC(=O)c3ccccc3Cl)cc2)n1`, 3%. On to `O=S1(=O)C=C(c2ccccc2)CC1`, for which the Inhibition stood at 57%.

`Cc1cc(N/N=C/c2cccc([N+](=O)[O-])c2)c2ccc(C(F)(F)F)cc2n1`: the Inhibition is 2%. `CN(C)CCN(C)Cc1ccc(-c2ccc(NC(=O)c3cccc(C#N)c3)cc2)cc1.O=C(O)C(F)(F)F`: the Inhibition is 20%. As for `Cc1cc(=NN=Cc2ccc(Cl)cc2)c2cc(C(F)(F)F)ccc2[nH]1`, the figure is 0%.

As for `O=C(Nc1ccc(Cl)cc1)Nc1cccc(CCNCc2ccccc2)c1.O=C(O)C(F)(F)F`, the Inhibition is given as 16%. Next, `CCc1c[nH]c2c(N3CCCCC3=O)cc(C(=O)N[C@@H](Cc3ccccc3)[C@H](O)CNCc3cccc(OC)c3)cc12.O=CO`: 8%; `Cc1nc(Nc2ccc(F)cc2)nc(N2CCc3ccccc3C2C)c1CO` (stereo not given): 0%. As for `COc1cc2nccc(Nc3ccc(NC(=O)c4ccc(C)cc4)c(O)c3)c2cc1OC.Cl`, the figure is 96%; as for `O=C(Nc1cccc(CN2CCCN(CCc3ccccc3)CC2)c1)c1ccc(Cl)c(Cl)c1.O=C(O)C(F)(F)F`, 41%.

The molecule `COc1ccc2c(c1)CC(NCc1ccc(-c3ccc4nc[nH]c4c3)cc1)C2.O=C(O)C(F)(F)F` (stereo not given) registered an Inhibition of 30%. As for `O=C(Nc1ccc(OC2CCN(Cc3ccsc3)C2)c(Cl)c1)c1ccc(F)cc1.O=C(O)C(F)(F)F` (stereo not given), the figure is 0%; as for `CCOc1ccc(OCC(=O)Nc2nc(-c3ccc(OC)cc3)c(C)s2)cc1`, 0%; as for `CC(C)c1cccc(OCC2CCN(c3ncc(C(=O)NC4CC4)cc3Cl)CC2)c1`, 9%.

In turn, `Cc1ccc(C)c(NC(=O)Nc2ccc(Nc3nc(C)cc(N4CCOCC4)n3)cc2)c1` registered an Inhibition of 88%. As for `CCN(CC)CCCC(C)N=c1cc(C=Cc2ccccc2Cl)[nH]c2cc(Cl)ccc12.O=P(O)(O)O` (stereo not given), the figure is 0%; as for `COc1ccc2nccc(N/N=C/c3ccc([N+](=O)[O-])cc3)c2c1`, 9%.

In turn, `COc1ccc2ncc(Cl)c(CCN3CCC(NCc4ccc5c(n4)NC(=O)CS5)CC3)c2c1.Cl` came in with an Inhibition of 26%. As for `Cc1c(-c2ccc(C(=O)NC3CC(C)(C)NC(C)(C)C3)cc2)[nH]c2cc(Cl)c(Cl)cc12`, the figure is 34%; as for `COc1ccc2nc(C)cc(Nc3ccc(Oc4ccc(Cl)cc4)c(Cl)c3)c2c1`, 48%; as for `COc1ccc(NC(=O)/C=C/c2ccccc2Cl)cc1OCCN1CCC(NC2CC2)CC1`, 23%. Next, `COc1ccc(C(=O)Nc2ccc(Cl)cc2C(=O)Nc2ccncc2)cc1`: 7%; `Cc1cc2nc(-c3cc(Br)ccc3O)c(-c3cc(Br)ccc3O)nc2cc1C`: 2%. Regarding `O=C(Nc1ccc(-c2cccc(-c3nc4cc(C(F)(F)F)ccc4[nH]3)c2)cc1)c1ccncc1`, the Inhibition was 63%. As for `CN(CC(=O)Nc1cc(C(F)(F)F)ccc1-n1cncn1)Cc1ccc2ccccc2c1`, the figure is 18%; as for `COc1ccc(N2CCN(c3nc(N)c4cc(OC)c(OC)cc4n3)CC2C)cc1.Cl` (stereo not given), 8%; as for `Cc1onc(-c2ccccc2Cl)c1C(=O)Nc1cc(Cl)c(Cl)cc1Cl`, 3%. Next, `N#Cc1cc(C(=O)Nc2ccccc2)c(N)nc1SCC(=O)NC(c1ccccc1)c1cccs1` (stereo not given): 34%. Next, `COc1cc(NC(=O)N2CCc3ccc(OCCC4CCCN4C)cc32)cc(C(F)(F)F)c1.O=C(O)C(F)(F)F` (stereo not given): 5%.

The values above are taken from ChEMBL document CHEMBL1157539, “Thousands of chemical starting points for antimalarial lead identification” (Nature, 2010).
